These results are taken from article PMC10812921, “Transcriptional Coactivator BOB1 (OBF1, OCA-B) Modulates the Specificity of DNA Recognition by the POU-Domain Factors OCT1 and OCT2 in a Monomeric Configuration”.

In assay [1] the target is POU1 (OCT1 POU domain) (human, UniProt P14859 260-458). The experiment in a line: EMSA-SELEX-seq; no BOB1; 20 mM Tris-HCl pH 7.6, 140 mM NaCl, 10% glycerol, 0.5 mM EDTA, 0.05% Triton X-100, 0.1 mg/mL BSA, 0.1 mg/mL poly(dI-dC), 5 mM DTT, room temperature, 20 min; high values mean tight binding. Conditions: protein: recombinant; dsDNA, one strand shown. A digest of the protocol: (§1)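 Binding preference is reported as the percentage of sequenced 8-mers that match a motif pattern. Tagged POU-domain proteins were made in E. coli BL21, purified under denaturing conditions and renatured. A 30 ng portion was combined with 300 ng of a PCR-amplified double-stranded random 35-nt library, with or without 28 ng coactivator protein, in 20 μL Tris–HCl pH 7.6 binding buffer for 20 min at RT. Complex bands were excised from native 6% PAGE, eluted and PCR-amplified over four rounds before Illumina sequencing.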
Sequence of POU1 (OCT1 POU domain) (P14859 260-458): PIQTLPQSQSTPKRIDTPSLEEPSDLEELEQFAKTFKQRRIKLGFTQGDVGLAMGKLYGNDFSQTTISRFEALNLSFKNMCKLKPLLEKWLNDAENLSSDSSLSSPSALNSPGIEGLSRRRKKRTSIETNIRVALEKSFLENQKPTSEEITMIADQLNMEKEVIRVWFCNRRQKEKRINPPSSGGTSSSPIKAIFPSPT
For orientation: A gel shift assay detects complexes by their altered migration in electrophoresis.

Assay [2] addresses T1, POU2 (OCT2 POU domain) (human, UniProt P09086 175-386).
T1 sequence: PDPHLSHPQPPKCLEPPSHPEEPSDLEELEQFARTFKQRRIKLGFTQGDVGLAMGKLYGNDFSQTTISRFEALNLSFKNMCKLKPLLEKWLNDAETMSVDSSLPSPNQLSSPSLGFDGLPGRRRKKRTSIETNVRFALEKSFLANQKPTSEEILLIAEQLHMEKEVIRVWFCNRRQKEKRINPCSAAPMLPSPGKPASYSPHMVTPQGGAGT
Described as above. Conditions: protein: recombinant; dsDNA, one strand shown. Summed up:
as §1

For assay [3], the target named is POU1 (OCT1 POU domain);BOB1 (OBF1, OCA-B) (human;human, UniProt P14859;Q16633 260-458;1-256, |). The experiment in a line: EMSA-SELEX-seq; with BOB1 (ternary complex band); 20 mM Tris-HCl pH 7.6, 140 mM NaCl, 10% glycerol, 0.5 mM EDTA, 0.05% Triton X-100, 0.1 mg/mL BSA, 0.1 mg/mL poly(dI-dC), 5 mM DTT, room temperature, 20 min; high values mean tight binding. Conditions: protein: recombinant;recombinant; copies: 1;1; dsDNA, one strand shown. Summed up:
as §1

The target of assay [4] is T2, POU2 (OCT2 POU domain);BOB1 (OBF1, OCA-B) (human;human, UniProt P09086;Q16633 175-386;1-256, |).
T2 sequence 1: T1 sequence
T2 sequence 2: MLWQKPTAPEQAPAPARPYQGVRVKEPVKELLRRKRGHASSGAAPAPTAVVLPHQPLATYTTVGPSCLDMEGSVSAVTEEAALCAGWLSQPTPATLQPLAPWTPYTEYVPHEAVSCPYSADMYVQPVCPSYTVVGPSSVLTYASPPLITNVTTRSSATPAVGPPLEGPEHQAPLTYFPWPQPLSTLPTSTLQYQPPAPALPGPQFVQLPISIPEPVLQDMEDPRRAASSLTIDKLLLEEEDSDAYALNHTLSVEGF
The assay is described as above. Conditions: protein: recombinant;recombinant; copies: 1;1; dsDNA, one strand shown. Summed up: as §1

On to ATTCTAAC, for which the binding signal was 0.0503 % of ANNNNAAN 8-mers in assay [1], 0.0495 % of ANNNNAAN 8-mers in assay [2], 0.0328 % of ANNNNAAN 8-mers in assay [3] and 0.0322 % of ANNNNAAN 8-mers in assay [4].

Turning to AGGAGAAA, the binding signal was 0.0572 % of ANNNNAAN 8-mers in assay [1], 0.0541 % of ANNNNAAN 8-mers in assay [2], 0.0539 % of ANNNNAAN 8-mers in assay [3] and 0.0471 % of ANNNNAAN 8-mers in assay [4].

As for ACCAGAAC, the binding signal is 0.013 % of ANNNNAAN 8-mers in assay [1], 0.0127 % of ANNNNAAN 8-mers in assay [2], 0.0129 % of ANNNNAAN 8-mers in assay [3] and 0.0223 % of ANNNNAAN 8-mers in assay [4].

Consider AATTCAAT, for which the binding signal in assay [1] was 0.121 % of ANNNNAAN 8-mers; in assay [2] it was 0.125 % of ANNNNAAN 8-mers; in assay [3], 0.0948 % of ANNNNAAN 8-mers; in assay [4], 0.125 % of ANNNNAAN 8-mers.

For AAAATAAA, the binding signal is 0.153 % of ANNNNAAN 8-mers in assay [1], 0.16 % of ANNNNAAN 8-mers in assay [2], 0.148 % of ANNNNAAN 8-mers in assay [3] and 0.105 % of ANNNNAAN 8-mers in assay [4].

On to ACATTAAA, for which the binding signal in assay [1] is 0.104 % of ANNNNAAN 8-mers; in assay [2], 0.125 % of ANNNNAAN 8-mers; in assay [3] it was 0.0624 % of ANNNNAAN 8-mers; in assay [4], 0.0611 % of ANNNNAAN 8-mers.

With ACCATAAC, the binding signal in assay [1] was 0.032 % of ANNNNAAN 8-mers; in assay [2], 0.0213 % of ANNNNAAN 8-mers; in assay [3], 0.014 % of ANNNNAAN 8-mers; in assay [4] it was 0.0198 % of ANNNNAAN 8-mers.

As to ATGGCAAC, the binding signal is 0.0263 % of ANNNNAAN 8-mers in assay [1], 0.0219 % of ANNNNAAN 8-mers in assay [2], 0.0297 % of ANNNNAAN 8-mers in assay [3] and 0.0264 % of ANNNNAAN 8-mers in assay [4].

Turning to AAACGAAG, the binding signal was 0.045 % of ANNNNAAN 8-mers in assay [1], 0.0483 % of ANNNNAAN 8-mers in assay [2], 0.0589 % of ANNNNAAN 8-mers in assay [3] and 0.0528 % of ANNNNAAN 8-mers in assay [4].

Regarding AGGGCAAG, the binding signal is 0.0294 % of ANNNNAAN 8-mers in assay [1], 0.0322 % of ANNNNAAN 8-mers in assay [2], 0.0332 % of ANNNNAAN 8-mers in assay [3] and 0.0363 % of ANNNNAAN 8-mers in assay [4].

As to ATTAGAAG, the binding signal in assay [1] was 0.0786 % of ANNNNAAN 8-mers; in assay [2], 0.101 % of ANNNNAAN 8-mers; in assay [3], 0.0585 % of ANNNNAAN 8-mers; in assay [4], 0.066 % of ANNNNAAN 8-mers.

On to ACGGCAAC, for which the binding signal in assay [1] was 0.0141 % of ANNNNAAN 8-mers; in assay [2], 0.0109 % of ANNNNAAN 8-mers; in assay [3], 0.0152 % of ANNNNAAN 8-mers; in assay [4], 0.0124 % of ANNNNAAN 8-mers.

AAAGTAAT: the binding signal in assay [1] was 0.103 % of ANNNNAAN 8-mers; in assay [2], 0.14 % of ANNNNAAN 8-mers; in assay [3], 0.11 % of ANNNNAAN 8-mers; in assay [4] it was 0.0941 % of ANNNNAAN 8-mers.

Turning to ATTACAAA, the binding signal in assay [1] was 0.0919 % of ANNNNAAN 8-mers; in assay [2] it was 0.0955 % of ANNNNAAN 8-mers; in assay [3], 0.08 % of ANNNNAAN 8-mers; in assay [4], 0.0685 % of ANNNNAAN 8-mers.

For the sequence AATGAAAC, the binding signal in assay [1] was 0.0461 % of ANNNNAAN 8-mers; in assay [2], 0.0719 % of ANNNNAAN 8-mers; in assay [3], 0.0433 % of ANNNNAAN 8-mers; in assay [4], 0.0487 % of ANNNNAAN 8-mers.
